Source: the supplement of paper PMC6089552
Hit rate of the full screen: of about 3,200 compounds, about 300 (9.4%) showed activity. The sample as a whole holds a higher share of actives than the screen did.

System: A673/TR/shEF
Test: cell viability (LOESS-normalised, relative to median of negative controls) (log2 ratio); higher = more viable cells (less compound effect), active = hit call of the paper (over 3 MAD below the median)
Details: treatment time: 72 h
How it was run: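 Viability of A673/TR/shEF Ewing sarcoma cells was determined by CellTiter-Glo luminescence. The cells, at 1,500 per well in 384-well plates, were grown with or without doxycycline from 24 h before compound addition to switch on EWS-FLI1 shRNA knockdown, then exposed for three days to library compounds at two or more concentrations or to DMSO controls. Signals were LOESS-corrected plate by plate, normalised to the negative-control median and log2-transformed.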

[1] = 0.025 µM, library screen: screen2, EWS-FLI1 expression: high (no doxycycline)
[2] = 0.025 µM, library screen: screen2, EWS-FLI1 expression: low (doxycycline-induced shRNA knockdown)
[3] = 0.25 µM, library screen: screen1, EWS-FLI1 expression: high (no doxycycline)
[4] = 0.25 µM, library screen: screen1, EWS-FLI1 expression: low (doxycycline-induced shRNA knockdown)
[5] = 0.25 µM, library screen: screen2, EWS-FLI1 expression: high (no doxycycline)
[6] = 0.25 µM, library screen: screen2, EWS-FLI1 expression: low (doxycycline-induced shRNA knockdown)
[7] = 2.5 µM, library screen: screen1, EWS-FLI1 expression: high (no doxycycline)
[8] = 2.5 µM, library screen: screen1, EWS-FLI1 expression: low (doxycycline-induced shRNA knockdown)
[9] = 2.5 µM, library screen: screen2, EWS-FLI1 expression: high (no doxycycline)
[10] = 2.5 µM, library screen: screen2, EWS-FLI1 expression: low (doxycycline-induced shRNA knockdown)
[11] = 25 µM, library screen: screen2, EWS-FLI1 expression: high (no doxycycline)
[12] = 25 µM, library screen: screen2, EWS-FLI1 expression: low (doxycycline-induced shRNA knockdown)
[13] = 0.025 µM, library screen: screen1, EWS-FLI1 expression: high (no doxycycline)
[14] = 0.025 µM, library screen: screen1, EWS-FLI1 expression: low (doxycycline-induced shRNA knockdown)
[15] = 25 µM, library screen: screen1, EWS-FLI1 expression: high (no doxycycline)
[16] = 25 µM, library screen: screen1, EWS-FLI1 expression: low (doxycycline-induced shRNA knockdown)

Measured: cell viability (log2)

Cn1c(CCCC(=O)O)nc2cc(N(CCCl)CCCl)ccc21
inactive: 0.103 µM, library screen: screen3, EWS-FLI1 expression: high (no doxycycline) 0.058 | 0.103 µM, library screen: screen3, EWS-FLI1 expression: low (doxycycline-induced shRNA knockdown) 0.0297 | 0.308 µM, library screen: screen3, EWS-FLI1 expression: high (no doxycycline) -0.00941 | 0.308 µM, library screen: screen3, EWS-FLI1 expression: low (doxycycline-induced shRNA knockdown) 0.026 | 0.926 µM, library screen: screen3, EWS-FLI1 expression: high (no doxycycline) -0.00645 | 0.926 µM, library screen: screen3, EWS-FLI1 expression: low (doxycycline-induced shRNA knockdown) 0.00947 | 2.8 µM, library screen: screen3, EWS-FLI1 expression: high (no doxycycline) -0.0453 | 2.8 µM, library screen: screen3, EWS-FLI1 expression: low (doxycycline-induced shRNA knockdown) -0.00369 | 8.3 µM, library screen: screen3, EWS-FLI1 expression: high (no doxycycline) 0.00708 | 8.3 µM, library screen: screen3, EWS-FLI1 expression: low (doxycycline-induced shRNA knockdown) 0.0974 | 25 µM, library screen: screen3, EWS-FLI1 expression: high (no doxycycline) -0.0533 | 25 µM, library screen: screen3, EWS-FLI1 expression: low (doxycycline-induced shRNA knockdown) 0.0463

O=C(O)CCCc1ccc(N(CCCl)CCCl)cc1
inactive: [1] 0.0942 | [2] 0.0711 | [3] 0.0971 | [4] 0.0808 | [5] 0.12 | [6] 0.0418 | [7] 0.142 | [8] 0.131 | [9] 0.101 | [10] 0.11 | [12] 0.0238
active: [11] -0.0762

N[C@@H](Cc1ccc(N(CCCl)CCCl)cc1)C(=O)O
inactive: [3] 0.0874 | [4] 0.0161 | [5] 0.175 | [6] 0.17 | [7] 0.00755 | [8] 0.0488 | [9] 0.22 | [10] 0.172

CC(=O)CC1CCCCN1 (stereo unspecified)
inactive: [3] 0.0906 | [4] -0.00634 | [7] 0.0756 | [8] -0.083

CC(=O)O[C@@H]1CC2C(C)(C)[C@H](O)C=C[C@]2(C)C2CC[C@]3(C)C(=CC(=O)O[C@H]3c3ccoc3)[C@@]21C (stereo partly specified)
inactive: [3] 0.113 | [4] 0.0781 | [7] 0.222 | [8] 0.195

CCc1cccc(CC)c1N(COC)C(=O)CCl
inactive: [3] 0.0413 | [4] -0.00378 | [7] 0.0617 | [8] 0.0338

CC1(C)C(C=C(Cl)Cl)C1C(=O)OC(C#N)c1cccc(Oc2ccccc2)c1 (stereo unspecified)
active: [15] -0.287 | [16] -0.665
inactive: [13] 0.0827 | [14] 0.0478 | [3] 0.102 | [4] -0.0402 | [7] 0.0354 | [8] -0.0899

CC1(C)[C@H](C(=O)O[C@H](C#N)c2cccc(Oc3ccccc3)c2)[C@@H]1C=C(Br)Br
inactive: [13] 0.0513 | [14] -0.0407 | [3] 0.047 | [4] 0.086 | [7] 0.112 | [8] 0.12 | [15] -0.0163 | [16] 0.0977

CC(C)C(C(=O)OC(C#N)c1cccc(Oc2ccccc2)c1)c1ccc(Cl)cc1 (stereo unspecified)
inactive: [13] 0.0912 | [14] 0.0926 | [3] 0.0365 | [4] 0.00166 | [7] 0.0694 | [8] 0.0411 | [15] 0.0435 | [16] 0.0476

CC1(C)C(=O)C=C[C@]2(C)C3CC[C@@]4(C)[C@H](c5ccoc5)C[C@H]5O[C@]54C3[C@H](O)CC12 (stereo partly specified)
inactive: [3] 0.0404 | [4] 0.00309 | [7] 0.102 | [8] 0.0462

C[C@H]1C(=O)O[C@@H]2CCN3CC=C(COC(=O)[C@](C)(O)[C@]1(C)O)[C@H]23
inactive: [1] 0.0665 | [2] 0.0541 | [3] 0.00981 | [4] 0.0549 | [5] 0.122 | [6] 0.0363 | [7] 0.0901 | [8] 0.111 | [9] 0.0833 | [10] 0.0416 | [11] 0.0406 | [12] 0.0625

COC(=O)[C@]1(C)CC[C@]2(C)CC[C@]3(C)C4=CC=C5C(=CC(=O)C(O)=C5C)[C@]4(C)CC[C@@]3(C)[C@@H]2C1
inactive: [3] -0.0347 | [4] 0.133
active: [7] -2.91 | [8] -3.05

CC1=C(O)C(=O)C=C2C1=CC=C1[C@@]2(C)CC[C@@]2(C)[C@@H]3C[C@](C)(C(=O)O)CC[C@]3(C)CC[C@]12C
active: [7] -1.03 | [9] -4.23 | [10] -0.301 | [11] -4.23 | [12] -3.9
inactive: [1] 0.14 | [2] 0.0632 | [3] 0.0936 | [4] 0.0786 | [5] 0.154 | [6] 0.0872 | [8] 0.0632

COC(=O)[C@]1(C)CC[C@]2(C)CC[C@]3(C)C4=CCc5c(cc(O)c(O)c5C)[C@]4(C)CC[C@@]3(C)[C@@H]2C1
inactive: [3] 0.0264 | [4] 0.158
active: [7] -1.44 | [8] -0.357

Cc1c(O)c(O)cc2c1CC=C1[C@@]2(C)CC[C@@]2(C)[C@@H]3C[C@](C)(C(=O)O)CC[C@]3(C)CC[C@]12C
inactive: [3] 0.102 | [4] 0.0187 | [7] 0.0348 | [8] 0.22

NCC(CC(=O)O)c1ccc(Cl)cc1 (stereo unspecified)
inactive: [3] 0.0966 | [4] 0.12 | [5] 0.221 | [6] 0.138 | [7] 0.123 | [8] 0.15 | [9] 0.124 | [10] 0.0836
